Hit rate of the full screen: of about 47,000 compounds, about 140 (0.3%) were called active. No stated cut-off is given here; in the data, active means inhibition above about 30%; inactive means the rest. The list comes from a sample in which actives are over-represented; it also holds similar structures and randomly drawn compounds.
What follows are molecules tested against Ubiquitin carboxyl-terminal hydrolase 7 (Homo sapiens) (UniProt Q93009) (assay: blocks human USP7 ubiquitin-rhodamine cleavage (AID 1645854)). Details: purified USP7, Ub-rhodamine cleavage fluorescence; at 20 µM; stronger effect = higher value.
Ubiquitin carboxyl-terminal hydrolase 7 (Homo sapiens), sequence (Q93009 whole entry, looked up): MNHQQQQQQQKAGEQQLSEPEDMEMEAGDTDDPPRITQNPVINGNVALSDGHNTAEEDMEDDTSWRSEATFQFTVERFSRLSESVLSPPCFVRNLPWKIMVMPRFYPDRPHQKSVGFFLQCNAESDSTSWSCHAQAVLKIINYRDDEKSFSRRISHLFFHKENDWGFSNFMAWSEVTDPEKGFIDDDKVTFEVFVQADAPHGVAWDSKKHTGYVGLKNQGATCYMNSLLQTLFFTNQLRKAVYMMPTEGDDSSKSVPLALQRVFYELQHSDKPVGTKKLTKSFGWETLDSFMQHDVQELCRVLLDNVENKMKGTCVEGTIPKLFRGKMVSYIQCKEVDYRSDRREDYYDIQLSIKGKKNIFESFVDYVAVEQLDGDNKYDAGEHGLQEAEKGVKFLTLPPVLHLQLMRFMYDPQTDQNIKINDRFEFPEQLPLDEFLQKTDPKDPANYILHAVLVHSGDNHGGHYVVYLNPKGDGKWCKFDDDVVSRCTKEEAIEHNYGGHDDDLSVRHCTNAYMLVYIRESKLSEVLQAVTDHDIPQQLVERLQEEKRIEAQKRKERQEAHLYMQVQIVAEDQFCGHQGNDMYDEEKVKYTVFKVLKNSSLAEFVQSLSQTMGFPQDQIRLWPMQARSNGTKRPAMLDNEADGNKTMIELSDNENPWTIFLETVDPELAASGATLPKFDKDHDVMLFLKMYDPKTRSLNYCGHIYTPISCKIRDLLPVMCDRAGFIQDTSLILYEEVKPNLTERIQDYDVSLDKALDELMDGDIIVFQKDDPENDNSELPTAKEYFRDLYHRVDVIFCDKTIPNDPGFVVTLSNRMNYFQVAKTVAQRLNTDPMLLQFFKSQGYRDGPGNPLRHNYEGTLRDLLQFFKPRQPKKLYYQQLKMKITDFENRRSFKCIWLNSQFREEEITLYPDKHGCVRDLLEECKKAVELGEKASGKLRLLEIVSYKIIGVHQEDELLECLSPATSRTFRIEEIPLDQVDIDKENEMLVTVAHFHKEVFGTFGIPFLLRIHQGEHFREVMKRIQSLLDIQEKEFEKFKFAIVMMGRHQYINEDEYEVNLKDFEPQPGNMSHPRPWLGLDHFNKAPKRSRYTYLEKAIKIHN

Compound	inhibition
Cc1c(-c2nn3c(-c4ccco4)nnc3s2)cccc1[N+](=O)[O-]	35% (active)
CN1C(=O)OC2(CCN(S(=O)(=O)c3ccccc3)CC2)c2ccccc21	4.14% (inactive)
COc1cccc(-n2nnc(-c3nnc(-c4ccccc4)o3)c2C)c1	-29.9% (inactive)
CC(C)NC(=O)N1CC[C@H]2COC(=O)N(Cc3ccccc3)[C@@H]2C1	3.45% (inactive)
CC(C)C(=O)N[C@@H](CO)[C@H](O)c1ccc([N+](=O)[O-])cc1	0.416% (inactive)
O=C(C1CCN(c2cnc3nccnc3c2)CC1)N1CCN(C2CCCCC2)CC1	-29.4% (inactive)
O=C(CN1C(=O)[C@@H]2CCCN2c2ncccc21)NCc1ccccc1F	-0.124% (inactive)
O=C1CC(CNS(=O)(=O)c2cccc(Cl)c2)CN1c1ccccc1 (centres undefined)	-3.38% (inactive)
COc1ccc(CC(=O)N2CCCCC2c2ccc3c(=O)n(C)c(=O)n(C)c3n2)cc1 (centres undefined)	0.092% (inactive)
Cn1c(CNC(=O)c2cn3ccccc3n2)nc2ccccc21	-4.22% (inactive)
CCN1CCN(Cc2nc3nc(C)cc(N4CCCC4)n3n2)CC1	0.109% (inactive)
O=C(Cc1ccccc1)N1CCN(c2cc(C(F)(F)F)nc3ccccc23)CC1	6.33% (inactive)
CN(C)CCNC(=O)c1ccc2ccc(N(C)CC3CC3)n2c1	-3.23% (inactive)
COc1ccc(-c2nnc(-c3ccccc3)o2)cc1S(=O)(=O)N1CCc2ccccc2C1	8.25% (inactive)
Cc1ccc(S(=O)(=O)N2CCN(C(=O)CN3CCc4ccccc43)CC2)cc1	-5.22% (inactive)
Cc1nc(Nc2ccccn2)cc(C2CCCN2C(=O)c2cccnc2)n1 (centres undefined)	-7.09% (inactive)
Cc1c(S(=O)(=O)Nc2ccccc2F)cc(C(=O)N2CCCCC2)n1C	5.73% (inactive)
Cc1cccc(N2CCN(C(=O)c3nc4cccnc4n(C)c3=O)CC2)c1C	-13.2% (inactive)
COc1cc(C)c(CN2CCC3(CC2)OCCc2cnc(C)nc23)cc1C	-2.12% (inactive)
CN(C(=O)Cn1c(=O)n(CCCC(=O)N2CCc3ccccc3C2)c(=O)c2ccccc21)C1CCCCC1	-62.2% (inactive)

Compound	inhibition
CSc1cccc(NC(=O)CCn2c(=O)c3cccn3c3ccccc32)c1	5.36% (inactive)
CCCN1CCN(Cc2nc3nc(C)cc(N4CCCC4)n3n2)CC1	0.57% (inactive)
Cc1nn(CC(=O)c2cc(C)n(-c3ccc4c(c3)OCO4)c2C)c(C)c1[N+](=O)[O-]	-2.39% (inactive)
O=C(CCN1CCOC(Cn2cncn2)C1)N1CCCCC1 (centres undefined)	1.57% (inactive)
CC1CCC(NC(=O)C2(C)Cc3ccccc3C(=O)N2Cc2ccccc2)CC1 (centres undefined)	-18.1% (inactive)
CCOC(=O)c1noc2nc(C)n(Cc3nc(-c4ccccc4)oc3C)c(=O)c12	1.79% (inactive)
CC1CCc2nc3ccccc3c(C(=O)OCC(=O)Nc3ccc4ccccc4c3)c2C1 (centres undefined)	-6.5% (inactive)
CC(C)[C@H](Cn1nnc2ccccc21)NC(=O)c1ccc2c(c1)CCN2S(C)(=O)=O	-1.02% (inactive)
COc1c(O)c2c3c(c1O)C(=O)[C@@]1(O)C(=C3C(C)=CC2=O)O[C@@H](C)C1(C)C	-76.3% (inactive)
Cc1nc2ccccc2c(=O)n1-c1ccc(F)c(NC(=O)c2ccccc2[N+](=O)[O-])c1	3.02% (inactive)
CC(C)CCNC(=O)C(=O)c1cn(CC(=O)N2CCCC2)c2ccccc12	-9.94% (inactive)
CCc1ccc(-n2c(=O)c3ccccc3n(CC(=O)NCCC3=CCCCC3)c2=O)cc1	8.71% (inactive)
Cc1cnc(C2COCCN2C(=O)c2c(C(C)C)noc2C)[nH]1 (centres undefined)	4.99% (inactive)
Cn1c(CNC(=O)c2ccc(=O)[nH]c2)nc2ccccc21	3.71% (inactive)
CN(C(=O)COc1ncnc2c1cnn2-c1ccccc1)C1CCCCC1	1.52% (inactive)
CC(C)Cc1nnc(NC(=O)c2cc(=O)[nH]c3ccccc23)s1	-0.0201% (inactive)
COc1cc(C(=O)N[C@@H]2C(=O)Nc3c(c(C)nn3C)[C@H]2c2cccc(Cl)c2)cc(OC)c1OC	-9.37% (inactive)
O=C(c1nc(-c2ccc3cc[nH]c3c2)no1)N1CCN(c2nsc3ccccc23)CC1	2.44% (inactive)
Cc1ccccc1COC(=O)C1CCN(C2=NS(=O)(=O)c3ccccc32)CC1	-0.994% (inactive)

Reference: PubChem BioAssay AID1645854 (Buhrlage Lab, Dana-Farber Cancer Institute and Novartis …, 2021)
